Laboratory results taken from article PMC4336329 (PLoS ONE, 2015).
Out of some 310,000 compounds screened, about 14,000 (4.5%) showed an effect of 50% or more. The effect is printed as a negative number. This excerpt belongs to a sample that is enriched for strong results.

Each molecule was assayed against human ether-à-go-go-related gene (hERG) potassium channel (human, UniProt Q12809) (assay: primary screen, population patch clamp on CHO cells stably expressing hERG; higher = less effect of the substance).
Sequence of human ether-à-go-go-related gene (hERG) potassium channel (Q12809 whole entry, looked up): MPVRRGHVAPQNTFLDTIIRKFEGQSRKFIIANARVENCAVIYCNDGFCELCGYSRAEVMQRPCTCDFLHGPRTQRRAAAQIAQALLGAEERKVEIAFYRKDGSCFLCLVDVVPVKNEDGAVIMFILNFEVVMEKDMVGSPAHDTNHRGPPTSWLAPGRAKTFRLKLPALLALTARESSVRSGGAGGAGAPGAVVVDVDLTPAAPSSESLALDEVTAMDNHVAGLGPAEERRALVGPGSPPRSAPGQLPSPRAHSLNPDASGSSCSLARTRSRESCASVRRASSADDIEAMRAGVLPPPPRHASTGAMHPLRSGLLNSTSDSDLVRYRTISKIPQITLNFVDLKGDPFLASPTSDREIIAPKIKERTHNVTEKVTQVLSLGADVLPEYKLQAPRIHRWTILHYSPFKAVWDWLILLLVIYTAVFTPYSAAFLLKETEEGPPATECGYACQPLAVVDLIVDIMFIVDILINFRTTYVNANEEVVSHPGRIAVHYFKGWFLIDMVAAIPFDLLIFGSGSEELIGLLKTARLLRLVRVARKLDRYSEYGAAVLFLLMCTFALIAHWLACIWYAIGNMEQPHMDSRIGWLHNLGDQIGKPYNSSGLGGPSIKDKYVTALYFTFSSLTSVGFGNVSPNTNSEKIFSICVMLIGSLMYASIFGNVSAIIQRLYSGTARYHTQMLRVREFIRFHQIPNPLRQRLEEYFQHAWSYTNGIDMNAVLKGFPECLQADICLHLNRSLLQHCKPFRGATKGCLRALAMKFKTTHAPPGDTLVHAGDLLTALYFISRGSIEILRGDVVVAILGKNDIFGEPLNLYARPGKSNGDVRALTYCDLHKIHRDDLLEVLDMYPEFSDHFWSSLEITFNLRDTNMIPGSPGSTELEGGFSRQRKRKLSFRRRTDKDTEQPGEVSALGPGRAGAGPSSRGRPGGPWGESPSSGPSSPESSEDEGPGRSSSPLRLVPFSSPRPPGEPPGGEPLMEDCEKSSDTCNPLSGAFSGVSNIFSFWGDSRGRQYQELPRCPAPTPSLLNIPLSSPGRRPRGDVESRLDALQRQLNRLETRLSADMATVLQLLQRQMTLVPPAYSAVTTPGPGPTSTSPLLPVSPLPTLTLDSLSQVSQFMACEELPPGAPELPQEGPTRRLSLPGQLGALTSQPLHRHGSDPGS
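Also: peak tail current of the secondary pulse compared with the same well before compound.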

| Compound | hERG current change (%, negative = inhibition) at 10uM [%] |
| --- | --- |
| CSCCC(NC(=O)c1ccc(Cl)cc1Cl)C(=O)OC1CCCCC1=O (stereo not drawn) | -26.7 |
| Cc1nc(Nc2ccc(S(N)(=O)=O)cc2)sc1-c1ccccc1 | 12.9 |
| OC1(c2ccc3c(c2)OCO3)CCN(Cc2ccc(F)cc2)CC1 | -51.4 |
| Cc1c(C(=O)NCc2ccccn2)sc2nc(-c3ccc(F)cc3)cn12 | -10.2 |
| O=C(Nc1ccc(F)cc1F)c1ccco1 | 2.94 |
| CCOc1cc(N2CCOCC2)c(OCC)cc1NC(=O)CN1CCC(Cc2ccccc2)CC1 | -3.67 |
| Cc1ccc(C(C)NC(=O)c2cccnc2)cc1 (stereo not drawn) | 11.2 |
| O=P(Nc1c(Cl)cccc1Cl)(c1ccccc1)c1nc2c(s1)CCCC2 (stereo not drawn) | 10 |
| Cc1ccnc2nc(C(=O)OCCOc3ccc(Cl)cc3)nn12 | -56.2 |
| O=C(C1=NN[C@@H]2C(=O)N(Cc3ccccc3)C(=O)[C@H]12)c1ccc([N+](=O)[O-])cc1 | -50.2 |
| O=C(COc1ccccc1O)Nc1ccc(Cl)cc1 | 5.23 |
| CCc1ccc(Nc2n[n+](-c3ccccc3)c(-c3ccc(OCc4ccccc4)cc3)s2)cc1.[Cl-] | -45.2 |
| O=C(/C=C(/c1ccc(Cl)cc1)n1cncn1)c1ccccc1 | -27.5 |
| COc1ccc(CN(C)Cc2c(O)ccc3cc(Br)ccc23)cc1OC | -37.3 |
| Cc1ccn2c(CNC(C)c3cn(C)nc3C)c(C(=O)N3CCCCCC3)nc2c1 (stereo not drawn) | 0.193 |
| COc1cccc(N2CCN(S(=O)(=O)c3ccc4c(c3)CC(C)N4C(=O)C3CC3)CC2)c1 (stereo not drawn) | 17.8 |
| COc1cc(C(=O)Nc2ccc3nc(N4CCN(C)CC4)cc(C)c3c2)cc(OC)c1OC | -38.7 |
| Cc1csc(-c2cnn(-c3ccccc3)c2NC(=O)c2cccc(C(F)(F)F)c2)n1 | 9.98 |
| O=c1[nH]c2c(c(=O)[nH]1)CCC2 | 17.7 |
| O=C(C1=C[C@H](c2coc3ccccc3c2=O)C[C@H](OCCCCO)O1)N1CCOCC1 | -16 |
| COCc1ccc(C(=O)NC2CC(C)(C)Cc3c2cnn3-c2ccc(OC)cc2)o1 (stereo not drawn) | -29.3 |
| O=C(O)c1cc2n(n1)CCN(Cc1ccccc1Cl)C2=O | 8.71 |
| O=C(CCc1ccccc1Cl)NC1CCCN(c2ccc(C(F)(F)F)cn2)C1 (stereo not drawn) | 13.4 |

| Compound | hERG current change (%, negative = inhibition) at 10uM [%] |
| --- | --- |
| COc1ccc(OC)c(C(=O)N2CCC(CCC(=O)NC3CC3)CC2)c1 | 13.1 |
| Cl.c1ccc(C(OCCN2CCNCC2)c2ccccc2)cc1 | -11.9 |
| COc1ccc(CN(CCNC(=O)CCCCC(=O)NCCN(Cc2ccc(OC)cc2)C(C)C)C(C)C)cc1.Cl | -5.63 |
| CN(C)C(CNC(=O)/C=C/c1cccc(Cl)c1)c1ccccc1 (stereo not drawn) | -19.2 |
| O=C(Nc1ccc(F)cc1)NC1CCN(Cc2ccccc2)CC1 | -36.7 |
| O=C(CCC(=O)OCC(=O)c1ccc([N+](=O)[O-])cc1)NC1CCCCC1 | -0.724 |
| O=C1COc2ccc(C(=O)COC(=O)Cc3ccc(F)cc3)cc2N1 | -23.8 |
| CC(=O)c1c(C)[nH]c(C(=O)COc2cc(C)ccc2C(C)C)c1C | 14.1 |
| CCC(=O)NCCc1nc2ccccc2[nH]1 | 1.08 |
| O=C(NCC(c1ccco1)N1CCN(c2ccccc2)CC1)c1ccc2c(c1)OCO2 (stereo not drawn) | -5.86 |
| CN(C)CCC(O)(c1ccccc1)c1ccccc1.Cl | -20.2 |
| C/C=C(\C)CN1CCC(Oc2cc(C(=O)NC3CC3)ccc2OC)CC1 | -64.5 |
| CC(=O)c1cccc(OCC(=O)N(C)CC(=O)Nc2ccc(F)cc2)c1 | -8.68 |
| Cc1ccc(N=C2C(=S)N(c3ccc(C)cc3)C(=N)N2/N=C/c2ccc(Cl)cc2)cc1 | -6.29 |
| Cc1ccc(NS(=O)(=O)c2ccc(-c3ccc(=O)[nH]n3)o2)cc1N(C)C | 1.5 |
| CC(C)N1CCN(Cc2cccc3c2OCO3)CC1CCO (stereo not drawn) | -0.928 |
| O=C1CSC(c2cccnc2)N1c1cccc(Cl)c1 (stereo not drawn) | -1.13 |
| Clc1ccc(-c2csc(N/N=C/c3cccnc3)n2)c(Cl)c1 | -11.9 |
| Clc1ccc(CN2CCC(c3nc4ccc(Cl)cc4[nH]3)CC2)cc1 | -80.7 |
| Cl.O=C(c1ccc(F)cc1)C(CN1CCOCC1)c1ccccc1 (stereo not drawn) | -12.3 |
| COc1cc2c(cc1OC)CN(S(=O)(=O)c1cccc(F)c1)CC2 | 18.6 |
| COc1cc(CN2CCN(Cc3cn(C)c4ccccc34)CC2CCO)cc(OC)c1 (stereo not drawn) | -43.7 |
| CC1CCN(C(=O)COC(=O)c2cc([N+](=O)[O-])ccc2N2CCOCC2)CC1 | -15 |

| Compound | hERG current change (%, negative = inhibition) at 10uM [%] |
| --- | --- |
| CCCCNC(=O)N1CCN(C/C=C/c2ccccc2)CC1 | -29.9 |
| Br.CC(=O)c1ccc(N2Cc3ccccc3C3(CCOCC3)C2=N)cc1 | -57.5 |
| Cc1ccc(S(=O)(=O)N2CCN(c3ccc(C(=O)N4CCOCC4)cc3[N+](=O)[O-])CC2)cc1 | -59 |
| CCOc1ccc(NC(=O)C(C)NC(=O)c2ccccc2Cl)cc1S(=O)(=O)N1CCCC1 (stereo not drawn) | -14.3 |
| N#Cc1ccc(OCC(=O)N2CCN(c3ccc(C(F)(F)F)cn3)CC2)cc1 | -54.7 |
| O=C(CN1CCN(Cc2ccc3c(c2)OCO3)CC1)Nc1ccc2c(c1)OCO2 | -72.5 |
| CC(CC(=O)N(CCC1=CCCCC1)c1c(N)n(Cc2ccccc2)c(=O)[nH]c1=O)c1ccccc1 (stereo not drawn) | 17.1 |
| c1ccc(-c2nn3nnnc3c3ccccc23)cc1 | -71.8 |
| CN1CCN(S(=O)(=O)c2ccc(=O)[nH]c2)CC1 | 7.85 |
| COc1ccc(N2C(=O)C(CN3CCN(C)CC3)C2c2ccccc2)cc1 (stereo not drawn) | -16 |
| O=C(c1ccc(Cl)c(S(=O)(=O)Nc2ccc(F)cc2)c1)N1CCN(c2ccccn2)CC1 | -33.9 |
| CCn1c(SCC(=O)Nc2cc(OC)c(OC)c(OC)c2)nnc1-c1cccs1 | -7.07 |
| O=C(c1noc2c1CCCC2)N1CCC(CO)(Cc2ccccc2Cl)CC1 | -22.9 |
| Cc1ccc(OCc2cc(C(=O)NC(C)Cc3cccc(C)n3)no2)cn1 (stereo not drawn) | 17.8 |
| O=C(CSc1ccc2nnc(-c3cccnc3)n2n1)NCc1ccco1 | -44.3 |
| COc1ccc(CN(CC(=O)NCc2ccc3c(c2)OCO3)C(=O)c2csnn2)cc1 | -39.8 |
| CSCCC(NS(=O)(=O)c1ccccc1)C(=O)OC(C)C(=O)Nc1ccc(Cl)cn1 (stereo not drawn) | -58.8 |
| Br.CC(C)Cc1ccc(C2=CSC3=NCCN23)cc1 | -70.5 |
| O=C(CN1CCN(CCN2C(=O)c3cccc4cccc(c34)C2=O)CC1)c1ccc(F)cc1 | -42.4 |
| Cc1ccc(-c2nnc(OCC3CCCO3)c3ccccc23)cc1 (stereo not drawn) | -65.2 |
| CNC(=O)/C(C#N)=C/c1ccc(-c2ccc(OC)cc2[N+](=O)[O-])o1 | -1.67 |
| Cc1ccc(-n2ncc(C(=O)N3CCN(C(=O)c4ccco4)CC3)c2C2CCN(C(=O)OC(C)(C)C)CC2)cc1C | 0.366 |
| CCCC(c1nnnn1C(C)(C)CC)N1CCN(C2CCCC2)CC1.Cl (stereo not drawn) | -35.3 |

| Compound | hERG current change (%, negative = inhibition) at 10uM [%] |
| --- | --- |
| Cc1ccc(/C=C(\NC(=O)c2ccccc2)C(=O)NCCc2ccccn2)o1 | -12.8 |
| Cc1ccc(OCc2n[nH]c(=S)n2C2CCCCC2)cc1 | 21 |
| CCC(NC(=O)C1CCC1)c1ccccc1 (stereo not drawn) | 12.6 |
| COc1ccc(/C=N/NC(=O)c2cccc(Br)c2)cc1CSc1ccccn1 | 2.67 |
| COc1ccccc1C(=O)NC(CCSC)C(=O)NNC(=O)C(C)Oc1ccccc1F (stereo not drawn) | 0.592 |
| Cn1c(CCC(=O)Nc2cc(S(C)(=O)=O)ccc2Cl)nc2cc(S(=O)(=O)N3CCOCC3)ccc21 | -25.4 |
| O=C(C1CCOCC1)N1CCCC(N2CCN(c3cccc(C(F)(F)F)c3)CC2)C1 (stereo not drawn) | -12.9 |
| O=C(Cc1ccccc1)N1CCN=C1SCc1ccc([N+](=O)[O-])cc1 | -55.5 |
| Cc1ccc([N+](=O)[O-])c(OCCN2CCC(Cc3ccccc3)CC2)c1.O=C(O)C(=O)O | -73 |
| C=C(Cl)CSC(=S)N(CC)CC | 12.1 |
| CC(C)CNc1nc(Oc2ccc(=O)[nH]n2)nc(N(C)C)n1 | 8.46 |
| COc1ccc(-c2[nH]ncc2CN2CCCC(C(=O)c3cccc(OC)c3)C2)cc1 (stereo not drawn) | -67.3 |
| COc1cccc(CC(=O)N2CCC(n3nccc3NC(=O)C3CCOC3)CC2)c1 (stereo not drawn) | 21.7 |
| O=C(N[C@@H]1CCC(=O)N(CC[C@H](Sc2ccccc2)c2ccccc2)CC1)OCc1ccccc1 | -24 |
| CC(C)N1CCC(=NNC(=O)c2cccs2)CC1 | 25.6 |
| CCOC(=O)c1c(N)c2cc([N+](=O)[O-])ccc2n1C | 18.1 |
| O=C(CSCC(=O)NCc1ccco1)NCc1ccco1 | -66 |
| O=C(c1ccc2c3n(nc2c1)-c1ccccc1CO3)N1CCOCC1 | -8.48 |
| Cc1cc(C)n2nc(SCCOc3ccc(F)cc3)nc2n1 | -68.8 |
| O=C(Cc1ccccc1)NCc1nc2ccccc2[nH]1 | -6.31 |
| O=C(CCC(=O)N1CCOc2ccccc21)NCCCN1CCCCC1 | 7 |
